Here are results for 24 molecules from PubChem BioAssay AID504803 (The Scripps Research Institute Molecular Screening Center, 2011).

Hit rate of the full screen: of about 340,000 compounds, about 1,700 (0.5%) were called active. This is one part of a sample in which actives are shown more often than they occur. Unmarked numbers belong to inactive results. Cut-off read from the data, not from the text of the source: active = inhibition above about 36%; inactive = the rest.

Serine protease HTRA1 (Homo sapiens), sequence (Q92743 whole entry, looked up): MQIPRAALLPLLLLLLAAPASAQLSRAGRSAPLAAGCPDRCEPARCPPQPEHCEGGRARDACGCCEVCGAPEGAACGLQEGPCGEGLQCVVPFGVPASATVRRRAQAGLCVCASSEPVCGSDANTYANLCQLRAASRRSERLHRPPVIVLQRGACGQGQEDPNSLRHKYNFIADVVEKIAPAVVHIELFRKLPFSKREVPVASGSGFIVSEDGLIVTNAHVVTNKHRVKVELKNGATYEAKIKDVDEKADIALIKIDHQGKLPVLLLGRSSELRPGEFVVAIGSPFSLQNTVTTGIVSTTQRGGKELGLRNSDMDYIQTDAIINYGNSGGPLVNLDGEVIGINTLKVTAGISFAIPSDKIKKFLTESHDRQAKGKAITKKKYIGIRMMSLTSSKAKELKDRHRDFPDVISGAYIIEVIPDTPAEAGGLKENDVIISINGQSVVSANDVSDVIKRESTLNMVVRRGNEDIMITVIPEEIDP

The experiment has as its target Serine protease HTRA1 (Homo sapiens) (UniProt Q92743). The experiment is described as follows: inhibition of human HTRA1 peptidase – biochemical, fluorescence polarization, HTS, primary screen (AID 504803).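 Note: 0% = enzyme with DMSO and 100% = wells lacking enzyme.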 The settings on record: recombinant HTRA1, FP-rhodamine activity-based probe, at 5.96 µM, active compounds read high.
For the molecule `NC1=CC(=O)C(=O)c2cccnc21`, the inhibition (as a rule, the change of the read-out against control, counted positive when it falls) was 38.3% (active).
The same measure for `COc1ccc(S(=O)(=O)Nc2ccccc2C(=O)N2CCCC2)cc1C`: 1.39%; for `NC(=O)CSC1=Nc2ccccc2C2=NC(CCC(=O)NCc3ccc(F)cc3)C(=O)N12` (centres undefined): 1.09%; for `CCOC(=O)C=Cc1ccc(C(=O)OCC)[nH]1`: 0.68%.
The same measure for `CCN1C(=O)[C@H]2[C@@H](c3ccccc3)N[C@]3(CCCN(Cc4ccc(C)cc4)C3=O)[C@H]2C1=O`: -0.19%; for `C[C@@H]1CN([C@@H](C)CO)C(=O)c2cc(Br)cnc2O[C@H]1CN(C)Cc1ccc(-c2ccccc2)cc1`: -13.1%; for `O=C(OCc1ccccc1)N1CCC2CC1c1cc(N3CCN(S(=O)(=O)c4cc(Cl)cc(Cl)c4)CC3)ccc12` (centres undefined): -4.06%.
In the case of `COc1ccc(NCCc2ccccn2)cc1`, the inhibition is 3.17%.
As for `O=NN(CCCl)C(=O)NCCc1cccc[n+]1[O-]`, the inhibition was 1.62%.
The same measure for `O=C1[C@H]2[C@@H](c3ccc(C(F)(F)F)cc3)N[C@]3(CCCN(Cc4ccc(Br)cc4)C3=O)[C@H]2C(=O)N1Cc1ccccc1`: -35.1%; for `C=C(C)CNC(=S)N/N=C/c1ccccc1OCC(=O)O`: 4.14%.
The same measure for `Cc1cc(/C=N/NC(=O)CC2(C)OCCO2)c(C)n1-c1ccc(Cl)c(Cl)c1`: 2.74%; for `O=C(NN=Cc1ccccc1O)NN=Cc1ccccc1O`: 25.9%; for `O=S(=O)(NCCNS(=O)(=O)c1ccccc1)c1ccccc1`: 4.81%.
In the case of `C[C@H](CO)N1C[C@H](C)[C@@H](CN(C)C(=O)c2cccc(F)c2)Oc2cc(-c3cncnc3)ccc2S1(=O)=O`, the inhibition was 2.58%.
The same measure for `CC(=O)c1ccc(N2CCN(C(=O)CCc3ccccc3)CC2)cc1`: 2.82%.
Turning to `O=C(O)c1ccc(N/N=C/c2cn(-c3ccccc3)nc2-c2cccs2)cc1`, the inhibition was -11.3%.
The same measure for `CSC(=S)N/N=C/c1c[nH]c2ccccc12`: 48.9% (active).
The same measure for `Cc1ccc(/C=N/NC(=O)Cn2nc(C)c(Br)c2C)o1`: -6.04%; for `CC(=O)Oc1cccc(N2C(=O)CC(Nc3ccc(N4CCOCC4)cc3)C2=O)c1` (centres undefined): 51.5% (active).
The same measure for `COc1cc2c(cc1OC)C(c1ccccc1Br)NC(=O)C2` (centres undefined): -6.31%.
Regarding `Cc1ccc([C@H]2N[C@]3(CCCN(CC4CCCCC4)C3=O)[C@H]3C(=O)N(Cc4ccccc4)C(=O)[C@@H]23)cc1`, the inhibition was -16.8%.
The same measure for `Nc1cc(C(=O)N2CCN(c3ccccc3Cl)CC2)ccc1N1CC2CC(C1)c1cccc(=O)n1C2` (centres undefined): 2.36%; for `C[C@H]1CN([C@@H](C)CO)C(=O)CCCn2nncc2CO[C@@H]1CN(C)Cc1ccc(Oc2ccccc2)cc1`: -3.08%.
